PubChem BioAssay AID602292 (National Center for Advancing Translational Sciences (NCATS), 2012)
The whole screen tested about 1,300 compounds, of which about 380 (29%) were called active. About 37% were inconclusive and are not listed. The call rests on the fitted dose curve; in most records, active means well fitted inhibition curve with a large enough effect; inconclusive means small, poorly fitted or top-dose-only effect; inactive means flat fitted curve, though single readings scatter. The list shows a part of the results.

Target: Thyrotropin receptor (Homo sapiens) (UniProt P16473)
Sequence (P16473 whole entry, looked up): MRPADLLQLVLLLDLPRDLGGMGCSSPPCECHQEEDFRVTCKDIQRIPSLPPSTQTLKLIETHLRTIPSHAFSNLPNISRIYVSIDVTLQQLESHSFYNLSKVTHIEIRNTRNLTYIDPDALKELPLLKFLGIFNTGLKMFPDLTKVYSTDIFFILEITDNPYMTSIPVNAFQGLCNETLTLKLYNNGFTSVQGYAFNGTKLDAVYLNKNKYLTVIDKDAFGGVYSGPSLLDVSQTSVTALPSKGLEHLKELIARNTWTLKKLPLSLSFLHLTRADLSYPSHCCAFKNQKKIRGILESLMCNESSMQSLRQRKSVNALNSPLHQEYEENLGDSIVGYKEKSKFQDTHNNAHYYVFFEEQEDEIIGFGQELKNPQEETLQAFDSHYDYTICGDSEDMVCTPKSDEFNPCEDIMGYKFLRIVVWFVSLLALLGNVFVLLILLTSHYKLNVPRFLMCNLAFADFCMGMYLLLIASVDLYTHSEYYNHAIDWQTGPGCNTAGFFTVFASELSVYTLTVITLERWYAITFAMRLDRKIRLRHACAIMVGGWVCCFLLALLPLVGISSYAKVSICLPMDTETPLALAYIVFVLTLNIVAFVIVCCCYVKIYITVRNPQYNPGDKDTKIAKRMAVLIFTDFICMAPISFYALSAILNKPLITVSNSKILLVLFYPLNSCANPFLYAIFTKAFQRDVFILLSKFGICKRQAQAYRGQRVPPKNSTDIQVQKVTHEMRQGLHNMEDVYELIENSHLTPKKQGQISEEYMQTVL
Assay: qHTS for antagonists of the Thyroid Stimulation Hormone Receptor: Hit Validation in Primary Screen; further: nearly all actives have a fitted effect of over 80% in size;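 on activity change, negative = inhibition: cells stimulated with TSH at EC80 of 4 nM during compound exposure; cAMP by competitive HTRF where cellular cAMP lowers the 665 nm FRET signal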
Conditions: TSHR-expressing cells, cAMP antagonist mode; series mostly up to 58 µM; activity change, negative = inhibition: at the top concentration
Outline: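 Competitive HTRF detected cAMP in lysates of TSHR cells, read 30 minutes after antibody and d2 addition at room temperature. Before lysis, cells had 2 hours at 37 deg C with compound plus EC80 TSH, 4nM final.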
On the % scale 0 is the no-effect control and ±100 the full control effect; potency means the concentration at half of the fitted maximal effect.

Structure (SMILES) | activity change, negative = inhibition | Potency
C=CCOc1c(Cl)cc(CNc2ccc(N(C)C)cc2)cc1OC | -6.8% (inactive) | –
COc1ccc(-c2cc(-c3nc4ccccn4c3NCc3ccccc3)ccc2OC)cc1 | – | 2.69 µM (active)
O=C(Nc1nc(-c2cccs2)c(-c2cccs2)s1)C1CCCC1 | – | 19 µM (active)
CN(C(=O)CN1C(=O)/C(=C/c2ccccc2Cl)SC1=S)C1CCS(=O)(=O)C1 (stereo not drawn) | -8.35% (inactive) | –
O=C(O)c1ccc(S(=O)(=O)/N=C2\C=C(Nc3ccccc3F)C(=O)c3ccccc32)cc1 | – | 37.9 µM (active)
Cc1ccc(S(=O)(=O)N2CCN(C(=O)Cc3ccsc3)CC2)c(C)c1 | -0.288% (inactive) | –
COc1ccc(OC)c(C2=NOC(C(=O)NCC3CCCO3)C2)c1 (stereo not drawn) | -3.8% (inactive) | –
CC(=O)c1cccc(NS(=O)(=O)c2cc(-c3cnc(C4CC4)o3)ccc2C)c1 | – | 21.3 µM (active)
Cc1cc(C)n2c(C)nnc2c1 | -0.576% (inactive) | –
Cc1ccc(-n2[nH]c(C)c(/C=N/Nc3ccc([N+](=O)[O-])cc3[N+](=O)[O-])c2=O)cc1C | – | 2.39 µM (active)
CCOc1cc(N2CCOCC2)c(OCC)cc1NC(=O)c1cccc(S(=O)(=O)N2CCOCC2)c1 | – | 9.53 µM (active)
COc1ccccc1NC(=O)NNC(=O)CCN1CCOCC1 | -2.97% (inactive) | –
O=C(Nc1cccc(S(=O)(=O)Nc2ccc(Cl)cc2)c1)c1ccc2c(c1)OCCO2 | – | 16.9 µM (active)
Cc1ccc(C(=O)Nc2cccc([N+](=O)[O-])c2)cc1S(=O)(=O)Nc1ccc(NC(=O)c2ccccc2)cc1 | -4.06% (inactive) | –
Cc1ccc(CCNC(=O)C2CCN(S(=O)(=O)c3cccc4cccnc34)CC2)cc1 | -12.1% (inactive) | –
CC(=O)c1ccc(N(C(=O)CNC(=O)c2ccco2)C(C(=O)NC2CCCC2)c2ccncc2)cc1 (stereo not drawn) | -7.52% (inactive) | –
O=C(Nn1cnnc1)C(c1ccccc1)c1ccccc1 | -7.72% (inactive) | –
CC(C)C(c1nnnn1Cc1ccco1)N1CCN(c2nc3ccccc3s2)CC1 (stereo not drawn) | – | 30.1 µM (active)
COC(=O)c1cc(-c2c[nH]c3ccccc23)n[nH]1 | -11.6% (inactive) | –
CCOCCCNC(=O)C(NC(=O)c1ccc(=O)[nH]c1)c1ccc(Cl)cc1 (stereo not drawn) | -2.3% (inactive) | –
CC(C)Nc1nc(SC(C)C(=O)Nc2ccccc2)nc(N(C)C)n1 (stereo not drawn) | -11.7% (inactive) | –

Structure (SMILES) | activity change, negative = inhibition | Potency
CCn1nc(C)c(CN2CCCC(CNS(=O)(=O)c3ccc(OC)cc3)C2)c1C (stereo not drawn) | -7.72% (inactive) | –
Cc1cc(-n2c(C)cc(C(=O)CSc3[nH]c(=O)cc(C(F)(F)F)c3C#N)c2C)no1 | – | 9.53 µM (active)
COc1cccc(CN(C)C(=O)c2ccc(Oc3ccccc3)cc2)c1OC | – | 37.9 µM (active)
O=C1C(Nc2ccc(O)cc2)=C/C(=N/S(=O)(=O)c2cccs2)c2ccccc21 | – | 30.1 µM (active)
CCOc1ccc(N(CC(=O)NCc2ccc(F)cc2)C(=O)CCC(=O)Nc2nccs2)cc1 | -3.75% (inactive) | –
O=C(N/N=C/c1ccc[nH]1)c1sc2ccccc2c1Cl | -4.67% (inactive) | –
O=S(=O)(Nc1cccc(-c2ccc(N3CCCCCC3)nn2)c1)c1ccc(F)cc1 | -6.89% (inactive) | –
O=C(NCCS(=O)(=O)N1CCN(c2ccccc2)CC1)C1CC(=O)N(c2ccccc2)C1 (stereo not drawn) | -3.46% (inactive) | –
O=C(Nc1ccc(S(=O)(=O)N2CCCCC2)cc1)c1ccc(CN2CCOCC2)cc1 | – | 23.9 µM (active)
C=CCn1c(SCC(=O)c2cccs2)nc2sc(CC)cc2c1=O | – | 21.3 µM (active)
COc1ccc(-n2nc(C(=O)NCC(=O)NCCCN3CCN(C)CC3)c3ccccc3c2=O)cc1 | -2.19% (inactive) | –
O=C(Nc1cc(S(=O)(=O)N2CCCCC2)ccc1Cl)c1ccccc1NS(=O)(=O)c1ccc(F)cc1 | – | 7.57 µM (active)
COC(=O)c1ccc(NC(=O)Nc2ccc(F)c(Cl)c2)cc1 | – | 19 µM (active)
Cc1ccc(CCNC(=O)CN2C(=O)COc3ccc(S(=O)(=O)N4CCC(C)CC4)cc32)cc1 | -3.95% (inactive) | –
CCN(CCCNC(=O)Cn1ncc2c([nH]c3ccc(C)cc32)c1=O)c1cccc(C)c1 | -2.65% (inactive) | –
CC1Cc2ccccc2N1C(=O)COC(=O)/C=C/c1cccc(F)c1 (stereo not drawn) | – | 30.1 µM (active)
O=C(Nc1cccc(Cl)c1)Nc1ccc(Br)cc1F | – | 21.3 µM (active)
Cc1ccc(C2(c3ccc(C)cc3)CC2C(=O)Nc2ccc([N+](=O)[O-])cc2O)cc1 (stereo not drawn) | – | 19 µM (active)
Cn1c(N=Nc2ccc(N3CCOCC3)cc2)[n+](C)c2ccccc21 | – | 12 µM (active)
Cc1ccc(SCC(=O)NCc2ccccc2C)cc1 | -8.01% (inactive) | –
CCOC(=O)COc1ccc(Br)cc1/C=C/c1[nH]c(=O)[nH]c(=O)c1[N+](=O)[O-] | – | 23.9 µM (active)

Structure (SMILES) | activity change, negative = inhibition | Potency
COc1ccc(NC(=O)Cn2nnc(C(=O)NCc3cccs3)c2N)c(OC)c1 | -0.749% (inactive) | –
Cn1c(=O)c([N+](=O)[O-])c(Cl)c2ccccc21 | – | 30.1 µM (active)
O=C(O)c1ccc(CNC(=O)c2ccc3c(c2)C(=O)N(Cc2cccnc2)C3=O)cc1 | -5.76% (inactive) | –
Cc1sc2ncn(CC(=O)NCCCC(=O)NCc3ccc(F)cc3)c(=O)c2c1C | -3% (inactive) | –
O=C(COC(=O)C12CC3CC(CC(Br)(C3)C1)C2)Nc1cccc(S(=O)(=O)N2CCOCC2)c1 | – | 23.9 µM (active)
COc1cc(NS(=O)(=O)c2ccc(NC(=O)c3ccc(F)cc3)cc2)ncn1 | -8.18% (inactive) | –
CN(Cc1ccccc1)S(=O)(=O)c1ccc(OCC(=O)NCc2ccccn2)cc1 | -6.28% (inactive) | –
CC1CCN(CCCNC(=O)CN2C(=O)CSc3ccc(S(=O)(=O)N4CCOCC4)cc32)CC1 | 0.173% (inactive) | –
O=c1c2nncn2c2cccnc2n1CCNc1ncc(C(F)(F)F)cc1Cl | -4.18% (inactive) | –
Brc1ccc(-c2nnc(-c3cccc(Br)c3)o2)cc1 | -6.14% (inactive) | –
CN(C)C(=O)[C@H]1C[C@H]1[C@@H](O)[C@H](CO)NC(=O)[C@H](COCc1ccccc1)NC(=O)OC(C)(C)C | 1.35% (inactive) | –
Cc1ccccc1C(=O)Nc1nnc(SCC(=O)NC2CC2)s1 | -11.8% (inactive) | –
Cc1ccc(O)c(N=Cc2cc(Cc3ccccc3)cc([N+](=O)[O-])c2O)c1 | – | 16.9 µM (active)
Cc1onc(-c2c(Cl)cccc2Cl)c1C(=O)N1CCc2ccccc2C1 | -6.77% (inactive) | –
O=C(CSc1ccc(F)cc1)N1CCC(c2nc3ccccc3s2)CC1 | – | 37.9 µM (active)
CCCC(=O)Nc1nnc(CCc2ccccc2)s1 | -2.28% (inactive) | –
O=[N+]([O-])c1cccc(S(=O)(=O)Nc2nc3ccccc3nc2Nc2cccc(S(=O)(=O)N3CCCCC3)c2)c1 | – | 12 µM (active)
CCCCOCCCNc1ncnc2c1[nH]c1ccccc12 | – | 30.1 µM (active)
O=C(CC1C(=O)NCCN1Cc1cccc(F)c1F)NCCCC1CCCC1 (stereo not drawn) | -0.634% (inactive) | –
CCCCn1c(NC(=O)c2ccccc2Cl)c(C#N)c2nc3ccccc3nc21 | – | 15.1 µM (active)
CCSc1ccc(C(=O)Nc2ccc(Br)cn2)cc1[N+](=O)[O-] | -1.87% (inactive) | –
